The values below come from the supplement of paper PMC11624193, “Coupling cellular drug-target engagement to downstream pharmacology with CeTEAM” (Nature Communications, 2024).

Where a name gives a salt, the structure may show the parent alone. Values without a mark were called inactive.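 How the source made its calls: active = log2 fold change beyond 2 SD from the library mean after excluding viability outliers; inactive = within 2 SD.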

Chain of PARP1 L713F-nLuc biosensor (HCT116) (P09874 whole entry L713F, looked up): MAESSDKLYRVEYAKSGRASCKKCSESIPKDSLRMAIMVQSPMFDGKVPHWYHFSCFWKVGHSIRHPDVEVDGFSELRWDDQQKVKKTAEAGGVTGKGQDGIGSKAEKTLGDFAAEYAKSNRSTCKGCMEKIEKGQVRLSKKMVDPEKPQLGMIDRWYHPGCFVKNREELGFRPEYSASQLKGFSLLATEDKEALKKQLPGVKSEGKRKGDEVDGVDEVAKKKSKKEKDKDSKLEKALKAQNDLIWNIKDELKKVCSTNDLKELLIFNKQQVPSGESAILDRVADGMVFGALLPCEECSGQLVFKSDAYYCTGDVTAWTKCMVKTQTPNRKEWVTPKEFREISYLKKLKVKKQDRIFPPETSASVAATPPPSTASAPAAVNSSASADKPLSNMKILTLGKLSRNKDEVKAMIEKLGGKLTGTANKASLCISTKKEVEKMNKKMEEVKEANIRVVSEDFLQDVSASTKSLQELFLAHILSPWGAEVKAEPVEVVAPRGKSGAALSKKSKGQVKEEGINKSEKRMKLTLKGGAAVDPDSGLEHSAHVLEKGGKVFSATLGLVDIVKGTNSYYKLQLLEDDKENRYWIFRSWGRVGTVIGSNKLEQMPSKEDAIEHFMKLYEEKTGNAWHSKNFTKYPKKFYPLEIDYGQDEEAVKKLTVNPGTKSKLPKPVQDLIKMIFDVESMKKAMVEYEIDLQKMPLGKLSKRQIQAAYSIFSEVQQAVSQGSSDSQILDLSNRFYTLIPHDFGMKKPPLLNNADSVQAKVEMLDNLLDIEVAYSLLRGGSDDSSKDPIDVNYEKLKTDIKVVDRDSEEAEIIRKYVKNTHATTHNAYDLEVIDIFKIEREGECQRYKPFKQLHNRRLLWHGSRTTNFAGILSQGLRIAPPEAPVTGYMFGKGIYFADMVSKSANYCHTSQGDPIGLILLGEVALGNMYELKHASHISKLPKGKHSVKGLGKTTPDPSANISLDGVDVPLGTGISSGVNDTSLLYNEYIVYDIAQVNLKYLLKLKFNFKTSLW

The assay has as its target PARP1 L713F-nLuc biosensor (HCT116) (UniProt P09874). Kind of assay: PARP1 L713F-nLuc/akaLuc ratio relative to DMSO control (biosensor stabilization) (fold change); higher = more PARP1 biosensor stabilization (target engagement / stabilizer), active = hit call of the paper. As to conditions: stock concentration (mM; final µM = stock mM x 1): 10; 24 h.
In the case of `O=C(/C=C/c1ccc(O)c(O)c1)c1ccc(O[C@@H]2O[C@H](CO)[C@@H](O)[C@H](O)[C@H]2O)c(O)c1O` [Marein], the “PARP1 L713F-nLuc/akaLuc ratio” value is 0.984.

For `O=c1[nH]c(CSC2CCC(O)CC2)nc2cc(OCC3CC3)cc(F)c12` (configuration not stated), the “PARP1 L713F-nLuc/akaLuc ratio” value is 1.21. Consider `CN(C)C(=N)N=C(N)N` [Metformin D6 (hydrochloride)], for which the “PARP1 L713F-nLuc/akaLuc ratio” value was 1.08. On to `NC(=O)c1cccc2cn(-c3ccc([C@@H]4CCCNC4)cc3)nc12` [Niraparib (hydrochloride)], for which the “PARP1 L713F-nLuc/akaLuc ratio” value was 4.39 (active). With `O=C(O)CCNc1cc(N2CCc3ccccc3CC2)nc(-c2ccccn2)n1` the figure was 0.92; with `COC(=O)Nc1nc2cc(Sc3ccccc3)ccc2[nH]1` [Fenbendazole], 2.66; with `COc1cc(OC2CCN(C)CC2)ccc1Nc1ncc2c(n1)n(C1CCCC1)c(=O)n2C`, 1.18. With `N#Cc1ccc2ncnc(NCCc3ccccc3)c2c1` [Senexin A], the “PARP1 L713F-nLuc/akaLuc ratio” value was 1.24. As for `CC(C)(C)C[C@@H]1N[C@@H](C(=O)N[C@H]2CC[C@H](O)CC2)[C@H](c2cccc(Cl)c2F)[C@]12C(=O)Nc1cc(Cl)ccc12`, the “PARP1 L713F-nLuc/akaLuc ratio” value was 0.287 (active).

Take `COc1cc2onc(C)c2cc1NS(=O)(=O)c1cc(Br)ccc1OC`: the “PARP1 L713F-nLuc/akaLuc ratio” value is 0.95. With `Cc1cc(C)nc(SCC(=O)Nc2ncc(Cc3cccc(OCc4cn(Cc5ccccc5)nn4)c3)s2)n1`, the “PARP1 L713F-nLuc/akaLuc ratio” value was 0.615.

Turning to `NC(=O)c1cnc2[nH]ccc2c1N[C@@H]1[C@@H]2CC3C[C@H]1C[C@@](O)(C3)C2` [Peficitinib], the “PARP1 L713F-nLuc/akaLuc ratio” value is 1.02.
